{"source": "PubChem BioAssay AID652015", "about": "(National Center for Advancing Translational Sciences (NCATS), 2013)", "target": "Coelenterazine h 2-monooxygenase (Renilla reniformis) (UniProt P27652)", "sequence (P27652 whole entry, looked up)": "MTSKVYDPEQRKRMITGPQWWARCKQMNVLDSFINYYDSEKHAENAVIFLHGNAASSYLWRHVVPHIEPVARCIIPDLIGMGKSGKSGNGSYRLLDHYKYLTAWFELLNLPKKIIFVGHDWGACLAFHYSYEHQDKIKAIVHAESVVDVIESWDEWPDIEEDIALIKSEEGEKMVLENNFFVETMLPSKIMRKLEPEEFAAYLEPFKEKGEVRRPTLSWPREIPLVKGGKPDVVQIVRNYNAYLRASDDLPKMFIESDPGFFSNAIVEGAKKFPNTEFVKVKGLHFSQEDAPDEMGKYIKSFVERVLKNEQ", "assay": "qHTS Assay for Inhibitors of Sea Pansy Luciferase from the GSK Published Protein Kinase Inhibitor Set", "text": "FLuc (firefly luciferase) is the prototypical bioluminescent reporter gene from Photinus pyralis.[1] The enzyme catalyzes the oxidation luciferin via luciferin-AMP to produce light. FLuc is used in cell-based reporter gene-based assays for screening small molecule chemical libraries. However, small molecule luciferase inhibitors present in most large chemical libraries are often enriched in the output of high throughput screens using this reporter sometimes complicating interpretation and candidate selection.\nRLuc is a bioluminescent reporter gene luciferase from Renilla reniformis, also known as the sea pansy. RLuc uses the luciferin substrate coelenterazine. […]\nThree microliters containing renilla luciferase substrate in buffer (final concentrations: 50mM Tris acetate, pH 7.5, 100uM NaCl, 0.01% Tween-20, 0.05% BSA, 5uM coelenterazine h) are dispensed into each well of a Greiner white, solid-bottom 1536-well format plate using a flying reagent dispenser (FRD). These assay plates were then treated with 23nL of compound or DMSO using a Kalypsys pin tool, which allows for delivery of a 7-point interplate titration of each compound to the assay plate (quantitative HTS), with final compound concentrations ranging from approximately 60uM to 300pM. […] Luciferase activity was then measured using an Envision plate reader (PerkinElmer), with an average incubation time of 2 min.", "note": "Inconclusive results are not listed. Active and inactive are the calls of the source. Calls follow the shape of the dose curve; as a rule, active = well fitted inhibition curve with a large enough effect; inconclusive = small, poorly fitted or top-dose-only effect; inactive = no such curve, though single readings can be large or run the other way."}
{"smiles": "CNC(=O)Oc1cc(C)c(C=Cc2cncc(C(=O)NC)c2)c(C)c1", "values": [{"measurement": "outcome", "value": "inactive"}]}
